AmpC inh det – Promiscuous and Specific Inhibitors of AmpC Beta-Lactamase (assay with detergent); purified AmpC, nitrocefin hydrolysis with detergent; P00811; 71,000 compounds, 0.09% hits; Potency, µM (titrated, usually from 28.7 µM), inactives show at the highest dose activity change, negative = inhibition; active = well fitted curve in the direction sought with a large enough effect; inconclusive = small, poorly fitted or top-dose-only effect; note: % is set by controls: 0 for no effect and ±100 for the full control effect
Target sequence (P00811 whole entry, looked up): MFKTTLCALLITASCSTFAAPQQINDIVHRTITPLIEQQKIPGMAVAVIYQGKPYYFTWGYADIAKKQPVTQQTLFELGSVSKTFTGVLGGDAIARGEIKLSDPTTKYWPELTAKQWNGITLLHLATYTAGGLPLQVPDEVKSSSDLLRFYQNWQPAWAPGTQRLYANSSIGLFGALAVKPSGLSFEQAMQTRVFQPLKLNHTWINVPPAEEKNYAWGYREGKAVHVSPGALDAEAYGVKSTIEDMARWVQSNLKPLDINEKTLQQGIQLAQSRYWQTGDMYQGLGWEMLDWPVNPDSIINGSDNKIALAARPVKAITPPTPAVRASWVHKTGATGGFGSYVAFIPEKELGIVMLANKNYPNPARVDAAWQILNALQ
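E. coli AmpC (5.3 nM) in 20 mM phosphate pH 7.0 with 0.01% Triton X-100, preincubated 15 min RT with compound; nitrocefin (2 uL of 800 uM stock) hydrolysis followed by 480 nm absorbance every 20 s over 4 min.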
AmpC inh no det – Promiscuous and Specific Inhibitors of AmpC Beta-Lactamase (assay without detergent) | AmpC nitrocefin hydrolysis, absorbance 480 nm, no detergent | Potency, µM (highest dose often 28.7 µM), for the others: at the top dose activity change, negative = inhibition | 71,000 compounds, 1.8% hits; note: % of control where 0% means no effect
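AmpC, 20 mM phosphate pH 7.0; 15 min cpd preinc, RT; start with nitrocefin (800 uM stock); A480 kinetic read, 20 s intervals, 4 min. No-enzyme wells = negative control.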
Anthrax LT inh – qHTS Assay for Anthrax Lethal Toxin Internalization | Potency, µM (series often up to 40 µM), for the others: top-dose activity change, negative = inhibition, hits mostly inhibitors | Cells, anthrax lethal toxin internalization, FRET ratio (460/530) | 70,000 compounds, 0.67% hits | AID 912, 2007; note: % is set by controls: 0 for no effect and ±100 for the full control effect; nearly all actives have a fitted effect of over 50% in size
Prx2 Sm inh – Schistosoma Mansoni Peroxiredoxins (Prx2). Schistosoma mansoni peroxiredoxin 2 (Prx2). Potency, µM. S. mansoni Prx2 activity coupled to TGR/GSH (TGR is thioredoxin glutathione reductase), NADPH fluorescence loss, qHTS. 65,000 compounds, 0.07% hits
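Activity is read as the drop in NADPH fluorescence (365/450 nm), recorded every 30 sec for 8 min after H2O2 addition. Prx2 is coupled to TGR-driven NADPH oxidation through glutathione, in phosphate buffer pH 7.4.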
Starred values were filed as active, the others as inactive; u = inconclusive; x = not tested or not shown; ! = repeats disagree; [ ] = dose if it differs, or a comment. Only some compounds are listed: those with a hit (about 2.6% of all), similar ones and a draw of the others. Unless noted, calls come from the whole dose curve. Potency is the fitted concentration of half-maximal effect.

SMILES | AmpC inh det | AmpC inh no det | Anthrax LT inh | Prx2 Sm inh
Cc1ccc(NC(=O)c2c(-c3c(F)cccc3Cl)noc2C)cc1F | -2% | -18% | 10µM* | x
Cc1cc(C(=O)N2CCN(c3ncccn3)CC2)sc1-c1ccccc1 | -4% | 56% | -9% | >57
CS/C(=N\S(=O)(=O)c1cccs1)NC(=O)CSc1nc2ccccc2s1 | -4% | 13µM* | u | >57
O=C(Cc1c[nH]c2ccccc12)Nc1nc2ccccc2[nH]1 | 2% | 7.9µM* | -2% | >57
O=C(Nc1cccnc1)C(Cc1ccccc1)n1cccc1 (centres undefined) | 8% | 27% | -1% | >57
CCN1CCN(C(=O)CSCc2nc(-c3ccc(OC)c(OC)c3)oc2C)CC1 | 11% | 4µM*[single pt active] | u | >57
CO/N=C1/c2cc(OC)ccc2O[C@@H](c2cccc(OC)c2)[C@H]1O | x | x | -1%[8 µM] | x
O=C(c1ccc(CSCc2ccccc2F)o1)N1CCN(c2ccc(N3CCOCC3)nn2)CC1 | 11% | 162% | 7.9µM* | >57
Cc1ccc(-c2nc(CS(=O)CC(=O)NCc3ccccn3)c(C)o2)cc1 (centres undefined) | 12% | 4µM*[single pt active] | -9% | >57
COC(=O)c1ccc(OCC(O)CN2CCC(C)CC2)cc1 (centres undefined) | 9% | -4% | 0% | >57
CN(CC(=O)O)Cc1c(O)c(Cl)cc(Cl)c1Cl | -4%[5.75 µM] | -5%[5.75 µM] | -10%[8 µM] | >57
COc1ccccc1-c1nnc2sc(COc3ccc(Cl)cc3Cl)nn12 | -4% | 49% | 10µM* | >57
O=C(CN1C(=O)C2C3C=CC(C3)C2C1=O)Nc1ccc2nccnc2c1 (centres undefined) | 13% | 4µM*[single pt active] | 7% | >57
O=C(Cn1ncc2c(=O)oc3ccccc3c21)NCCC1=CCCCC1 | 0% | -4% | -6% | >57
NC(=O)c1cc(Cl)cn(-c2ccccc2)c1=O | 13% | 3.2µM*[single pt active] | -3% | >57
NCCNC(=S)S | -4%[5.75 µM] | -4%[5.75 µM] | u | >57
CCOc1ccc(NC(=O)Cn2nnc(C(=O)NCc3ccccc3OC)c2N)cc1 | -5% | -8% | u | >57
COC(=O)C(C)Sc1nnc(Cc2cc(=O)[nH]c(=O)[nH]2)n1-c1ccc(OC)cc1 (centres undefined) | 13% | 4µM*[single pt active] | -12% | >57
CC(=O)N1CCC[C@@]2(CCN(C(=O)Nc3cccc(C#N)c3)C2)C1 | -4% | -2% | -3% | >57
CC1CCCCN1c1nnc(N)s1 (centres undefined) | 17% | -5% | 5% | >57
CCC(Oc1ccc2ccccc2c1)C(=O)O (centres undefined) | -1% | 3% | -12% | >57
CCCCSc1nc2c(cc1C#N)CCC2 | -4% | -6% | -13% | >57
COc1ccccc1CNc1nc(-c2ccccc2OC)nc2ccccc12 | 9% | 37% | u | >57
Cc1onc(-c2c(Cl)cccc2Cl)c1C(=O)N[C@H]1C(=O)N2[C@H]1SC(C)(C)[C@H]2C(=O)O | 0.0025µM* | 0.0016µM* | 7%[3.58 µM] | >57
Cc1ccc2c(c1)NC(=O)C(CC(=O)NCCCN1CCN(C3CCCCC3)CC1)O2 (centres undefined) | 8% | 8% | -6% | >57
SMILES | AmpC inh det | AmpC inh no det | Anthrax LT inh | Prx2 Sm inh
COc1ccccc1Cc1nc(-c2ccc(Br)o2)no1 | 10% | 4µM*[single pt active] | u | >57
N#Cc1c(NC(=O)CSc2n[nH]c(Cc3ccccc3)n2)oc(-c2ccccc2)c1-c1ccccc1 | -1% | 10µM* | u | >57
CCC(C)Sc1nnc(Cc2cc(=O)[nH]c(=O)[nH]2)n1-c1ccc(OC)cc1 (centres undefined) | 13% | 3.2µM*[single pt active] | -12% | >57
Cn1cc(C(=O)c2ccccc2)c2ccccc21 | 10% | 4µM*[single pt active] | -23% | >57
COc1ccc(NC(=O)NCCCN2CCN(c3cc(C)ccc3C)CC2)cc1 | 12% | 4µM*[single pt active] | u | >57
CCOC(=O)CCc1c(C)nc2cc(-c3ccccc3OC)[nH]n2c1=O | 9% | 4µM*[single pt active] | -6% | >57
COc1ccc(S(=O)(=O)Cc2ccc(C(=O)N3CCCC3)o2)cc1 | 9% | 3.2µM*[single pt active] | 0% | >57
O=C1C(C2=C(O)c3ccccc3C2=O)=Nc2ccccc21 | 11% | 13µM* | -6% | >57
C/C(=C\C(=O)c1ccncc1)Nc1ccccc1O | 5% | 0% | 2.5µM* | x
COc1ncc2nc(-c3cc(F)cc(F)c3)c(=O)n(CCC#N)c2n1 | 1% | 24% | -6% | >57
CCOC(=O)N1CCN(c2c(NCC3CCCO3)c(=O)c2=O)CC1 (centres undefined) | 5% | 4µM*[single pt active] | -6% | >57
CCOC(=O)C1CCCN(c2c(NCc3ccco3)c(=O)c2=O)C1 (centres undefined) | 14% | 4µM*[single pt active] | 3% | >57
CCCn1c(C)nc2c(N3CCC(N(C)C)C3)nc(C)nc21 (centres undefined) | 20% | -2% | -9% | x
CC(=O)NCCc1c[nH]c2ccccc12 | -1% | -2% | -1% | >57
COc1ccc(CNC(=O)Nc2cccs2)cc1OC | -4% | -7% | -21% | >57
CCCCCC1=C2CNC(CC(C)C)(C(=O)OC)C=C2C(C)C1=O (centres undefined) | -3% | 74% | u | >57
O=c1c(-c2ccccc2)nc2cnc(Oc3cccc(Cl)c3)nc2n1C[C@H]1CCCO1 | -1% | 37% | u | >57
c1ccc(-c2ccc(N3CCCC4(CCNCC4)C3)cc2)cc1 | -4% | 116% | u | >57
O=C(c1ccco1)N1CCN(C(=O)c2cc3c(s2)-c2ccccc2OC3)CC1 | 11% | 136% | -19% | >57
CCOC(=O)C1CCN(CCC(=O)Nc2cccc(Cl)c2)CC1 | 1% | -10% | 10µM* | >57
COc1ccc(S(=O)(=O)n2nc(OC(=O)c3ccc(C)cc3)cc2N)cc1 | -2% | 13µM* | -12% | >57
O=S(=O)(c1ccc(F)cc1)N1CCC(N2CCCC2)CC1 | 9% | 4µM*[single pt active] | u | >57
COc1ccccc1CNc1nc(-c2cccc(NS(C)(=O)=O)c2)nc2ccccc12 | 9% | -11% | 13µM* | >57
Cc1oc(-c2ccc(Cl)cc2)nc1CN1CCC(C(=O)NCCCN2CCCC2=O)CC1 | 12% | 93% | -5% | >57
O=C(CSc1nnc(-c2cccnc2)n1Cc1ccco1)N1c2ccccc2Sc2ccccc21 | 1% | 141% | 16µM* | >57
